# Results as given in article PMC11006913.
# Changes are numbered by the printed parent chain.
# Experiments:
# Assay in all cases: PBM; 200 nM protein, PBS
# Conditions in all cases: dsDNA, one strand shown
# HOXA4 [1] = target: HOXA4 (Homo sapiens, UniProt Q00056 201-287, W262R)
# HOXA4 [2] = target: HOXA4 (Homo sapiens, UniProt Q00056 201-287, R217L)
# MSX2 [3] = target: MSX2 (Homo sapiens, UniProt P35548 130-214, R199I)
# NKX2-6 [4] = target: T1, NKX2-6 (Homo sapiens, UniProt A6NCS4 118-204)
# T1 sequence: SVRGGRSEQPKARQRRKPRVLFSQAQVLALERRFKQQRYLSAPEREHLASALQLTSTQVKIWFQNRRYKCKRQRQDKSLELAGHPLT
# HOXA4 [5] = target: HOXA4 (Homo sapiens, UniProt Q00056 201-287)
# MSX2 [6] = target: MSX2 (Homo sapiens, UniProt P35548 130-214)
# NKX2-6 [7] = target: T2, NKX2-6 (Homo sapiens, UniProt A6NCS4 118-204, F151L)
# T2 sequence: T1 sequence with F34L
# MSX2 [8] = target: MSX2 (Homo sapiens, UniProt P35548 130-214, F161Y)
# HOXA4 [9] = target: HOXA4 (Homo sapiens, UniProt Q00056 201-287, W262F)
# HOXA2 [10] = target: HOXA2 (Homo sapiens, UniProt O43364 129-215, R185T)
# HOXA2 [11] = target: HOXA2 (Homo sapiens, UniProt O43364 129-215, R185K)
# HOXA2 [12] = target: HOXA2 (Homo sapiens, UniProt O43364 129-215, Y150S)
# HOXA2 [13] = target: HOXA2 (Homo sapiens, UniProt O43364 129-215)
# HOXD13 [14] = target: HOXD13 (Homo sapiens, UniProt P35453 263-343, T313R)
# HOXD13 [15] = target: HOXD13 (Homo sapiens, UniProt P35453 263-343)
# HOXD13 [16] = target: HOXD13 (Homo sapiens, UniProt P35453 263-343, T313A)
# HOXB6 [17] = target: HOXB6 (Homo sapiens, UniProt P17509 132-218, K202E)
# HOXB6 [18] = target: HOXB6 (Homo sapiens, UniProt P17509 132-218)
# ALX3 [19] = target: ALX3 (Homo sapiens, UniProt O95076 139-225, N203Q)
# ALX3 [20] = target: ALX3 (Homo sapiens, UniProt O95076 139-225)
# ALX3 [21] = target: ALX3 (Homo sapiens, UniProt O95076 139-225, L168Q)
# ALX3 [22] = target: ALX3 (Homo sapiens, UniProt O95076 139-225, L168V)
# ALX3 [23] = target: ALX3 (Homo sapiens, UniProt O95076 139-225, N203S)
# Sequence of ALX3 (Homo sapiens, UniProt O95076 139-225, N203S) (O95076 139-225 N203S): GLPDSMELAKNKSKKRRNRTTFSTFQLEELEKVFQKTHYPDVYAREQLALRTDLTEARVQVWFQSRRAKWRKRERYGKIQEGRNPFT
# Sequence of HOXA4 (Homo sapiens, UniProt Q00056 201-287, W262R) (Q00056 201-287 W262R): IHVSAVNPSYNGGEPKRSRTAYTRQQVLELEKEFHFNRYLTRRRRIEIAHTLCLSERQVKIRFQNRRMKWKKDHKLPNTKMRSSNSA
# Sequence of ALX3 (Homo sapiens, UniProt O95076 139-225, L168Q) (O95076 139-225 L168Q): as the sequence (O95076 139-225 N203S) above, with L30Q, S65N counted along it
# Sequence of ALX3 (Homo sapiens, UniProt O95076 139-225, L168V) (O95076 139-225 L168V): as the sequence (O95076 139-225 N203S) above, with L30V, S65N counted along it
# Sequence of MSX2 (Homo sapiens, UniProt P35548 130-214, F161Y) (P35548 130-214 F161Y): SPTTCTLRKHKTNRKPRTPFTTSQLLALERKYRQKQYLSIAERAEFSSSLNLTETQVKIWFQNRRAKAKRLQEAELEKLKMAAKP
# Sequence of HOXA4 (Homo sapiens, UniProt Q00056 201-287) (Q00056 201-287): as the sequence (Q00056 201-287 W262R) above, with R62W counted along it
# Sequence of HOXA4 (Homo sapiens, UniProt Q00056 201-287, R217L) (Q00056 201-287 R217L): as the sequence (Q00056 201-287 W262R) above, with R17L, R62W counted along it
# Sequence of ALX3 (Homo sapiens, UniProt O95076 139-225) (O95076 139-225): as the sequence (O95076 139-225 N203S) above, with S65N counted along it
# Sequence of MSX2 (Homo sapiens, UniProt P35548 130-214) (P35548 130-214): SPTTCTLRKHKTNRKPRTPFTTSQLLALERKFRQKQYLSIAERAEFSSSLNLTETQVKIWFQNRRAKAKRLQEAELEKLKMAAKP
# Sequence of HOXA4 (Homo sapiens, UniProt Q00056 201-287, W262F) (Q00056 201-287 W262F): as the sequence (Q00056 201-287 W262R) above, with R62F counted along it
# Sequence of MSX2 (Homo sapiens, UniProt P35548 130-214, R199I) (P35548 130-214 R199I): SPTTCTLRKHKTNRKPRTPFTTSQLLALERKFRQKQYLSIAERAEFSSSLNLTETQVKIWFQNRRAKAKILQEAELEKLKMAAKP
# Sequence of ALX3 (Homo sapiens, UniProt O95076 139-225, N203Q) (O95076 139-225 N203Q): as the sequence (O95076 139-225 N203S) above, with S65Q counted along it
# Sequence of HOXA2 (Homo sapiens, UniProt O43364 129-215, Y150S) (O43364 129-215 Y150S): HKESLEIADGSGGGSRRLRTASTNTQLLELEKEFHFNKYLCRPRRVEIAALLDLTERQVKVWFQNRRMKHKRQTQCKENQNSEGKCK
# Sequence of HOXA2 (Homo sapiens, UniProt O43364 129-215, R185K) (O43364 129-215 R185K): as the sequence (O43364 129-215 Y150S) above, with S22Y, R57K counted along it
# Sequence of HOXA2 (Homo sapiens, UniProt O43364 129-215, R185T) (O43364 129-215 R185T): as the sequence (O43364 129-215 Y150S) above, with S22Y, R57T counted along it
# Sequence of HOXA2 (Homo sapiens, UniProt O43364 129-215) (O43364 129-215): as the sequence (O43364 129-215 Y150S) above, with S22Y counted along it
# Sequence of HOXD13 (Homo sapiens, UniProt P35453 263-343) (P35453 263-343): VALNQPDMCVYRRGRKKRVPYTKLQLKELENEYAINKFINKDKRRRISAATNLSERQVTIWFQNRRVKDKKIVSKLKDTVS
# Sequence of HOXB6 (Homo sapiens, UniProt P17509 132-218) (P17509 132-218): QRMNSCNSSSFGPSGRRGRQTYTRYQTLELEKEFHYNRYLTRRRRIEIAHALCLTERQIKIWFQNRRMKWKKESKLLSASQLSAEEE
# Sequence of HOXD13 (Homo sapiens, UniProt P35453 263-343, T313R) (P35453 263-343 T313R): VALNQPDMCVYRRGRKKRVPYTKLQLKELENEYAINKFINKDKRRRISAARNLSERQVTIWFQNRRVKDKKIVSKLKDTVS
# Sequence of HOXD13 (Homo sapiens, UniProt P35453 263-343, T313A) (P35453 263-343 T313A): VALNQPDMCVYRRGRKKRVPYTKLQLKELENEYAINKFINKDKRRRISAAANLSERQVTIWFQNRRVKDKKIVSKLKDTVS
# Sequence of HOXB6 (Homo sapiens, UniProt P17509 132-218, K202E) (P17509 132-218 K202E): as the sequence (P17509 132-218) above, with K71E counted along it
sequence,measurement,setting,value
CCCGGTCG,binding signal,HOXA4 [1],"9.67 upbm affinity estimate (log intensity, higher = more binding, comparable within an allelic series)"
same,binding signal,HOXA4 [2],"9.77 upbm affinity estimate (log intensity, higher = more binding, comparable within an allelic series)"
same,binding signal,MSX2 [3],"9.45 upbm affinity estimate (log intensity, higher = more binding, comparable within an allelic series)"
same,binding signal,NKX2-6 [4],"9.06 upbm affinity estimate (log intensity, higher = more binding, comparable within an allelic series)"
same,binding signal,HOXA4 [5],"9.88 upbm affinity estimate (log intensity, higher = more binding, comparable within an allelic series)"
same,binding signal,MSX2 [6],"9.4 upbm affinity estimate (log intensity, higher = more binding, comparable within an allelic series)"
same,binding signal,NKX2-6 [7],"9.02 upbm affinity estimate (log intensity, higher = more binding, comparable within an allelic series)"
same,binding signal,MSX2 [8],"9.41 upbm affinity estimate (log intensity, higher = more binding, comparable within an allelic series)"
same,binding signal,HOXA4 [9],"9.76 upbm affinity estimate (log intensity, higher = more binding, comparable within an allelic series)"
CACTGGCC,binding signal,HOXA4 [1],"9.86 upbm affinity estimate (log intensity, higher = more binding, comparable within an allelic series)"
same,binding signal,HOXA2 [10],"7.06 upbm affinity estimate (log intensity, higher = more binding, comparable within an allelic series)"
same,binding signal,HOXA4 [2],"9.9 upbm affinity estimate (log intensity, higher = more binding, comparable within an allelic series)"
same,binding signal,HOXA2 [11],"10.5 upbm affinity estimate (log intensity, higher = more binding, comparable within an allelic series)"
same,binding signal,HOXA4 [5],"9.86 upbm affinity estimate (log intensity, higher = more binding, comparable within an allelic series)"
same,binding signal,HOXA2 [12],"10.5 upbm affinity estimate (log intensity, higher = more binding, comparable within an allelic series)"
same,binding signal,HOXA4 [9],"9.96 upbm affinity estimate (log intensity, higher = more binding, comparable within an allelic series)"
same,binding signal,HOXA2 [13],"7.16 upbm affinity estimate (log intensity, higher = more binding, comparable within an allelic series)"
AGGGCGGG,binding signal,HOXA4 [1],"9.85 upbm affinity estimate (log intensity, higher = more binding, comparable within an allelic series)"
same,binding signal,HOXA4 [2],"9.99 upbm affinity estimate (log intensity, higher = more binding, comparable within an allelic series)"
same,binding signal,MSX2 [3],"9.58 upbm affinity estimate (log intensity, higher = more binding, comparable within an allelic series)"
same,binding signal,HOXA4 [5],"10 upbm affinity estimate (log intensity, higher = more binding, comparable within an allelic series)"
same,binding signal,MSX2 [6],"9.55 upbm affinity estimate (log intensity, higher = more binding, comparable within an allelic series)"
same,binding signal,MSX2 [8],"9.62 upbm affinity estimate (log intensity, higher = more binding, comparable within an allelic series)"
same,binding signal,HOXA4 [9],"10.1 upbm affinity estimate (log intensity, higher = more binding, comparable within an allelic series)"
AGAAGGGG,binding signal,HOXA4 [1],"9.84 upbm affinity estimate (log intensity, higher = more binding, comparable within an allelic series)"
same,binding signal,HOXA4 [2],"9.53 upbm affinity estimate (log intensity, higher = more binding, comparable within an allelic series)"
same,binding signal,HOXD13 [14],"9.5 upbm affinity estimate (log intensity, higher = more binding, comparable within an allelic series)"
same,binding signal,HOXD13 [15],"9.51 upbm affinity estimate (log intensity, higher = more binding, comparable within an allelic series)"
same,binding signal,HOXA4 [5],"9.57 upbm affinity estimate (log intensity, higher = more binding, comparable within an allelic series)"
same,binding signal,HOXD13 [16],"9.57 upbm affinity estimate (log intensity, higher = more binding, comparable within an allelic series)"
same,binding signal,HOXA4 [9],"9.68 upbm affinity estimate (log intensity, higher = more binding, comparable within an allelic series)"
GCCCCCAC,binding signal,HOXA4 [1],"9.79 upbm affinity estimate (log intensity, higher = more binding, comparable within an allelic series)"
same,binding signal,HOXB6 [17],"9.03 upbm affinity estimate (log intensity, higher = more binding, comparable within an allelic series)"
same,binding signal,HOXA4 [2],"9.73 upbm affinity estimate (log intensity, higher = more binding, comparable within an allelic series)"
same,binding signal,HOXA4 [5],"9.63 upbm affinity estimate (log intensity, higher = more binding, comparable within an allelic series)"
same,binding signal,HOXA4 [9],"9.84 upbm affinity estimate (log intensity, higher = more binding, comparable within an allelic series)"
same,binding signal,HOXB6 [18],"8.92 upbm affinity estimate (log intensity, higher = more binding, comparable within an allelic series)"
ATCCCCCC,binding signal,HOXA4 [1],"9.64 upbm affinity estimate (log intensity, higher = more binding, comparable within an allelic series)"
same,binding signal,HOXA2 [10],"7.17 upbm affinity estimate (log intensity, higher = more binding, comparable within an allelic series)"
same,binding signal,HOXA4 [2],"9.49 upbm affinity estimate (log intensity, higher = more binding, comparable within an allelic series)"
same,binding signal,ALX3 [19],"7.65 upbm affinity estimate (log intensity, higher = more binding, comparable within an allelic series)"
same,binding signal,HOXA2 [11],"10.1 upbm affinity estimate (log intensity, higher = more binding, comparable within an allelic series)"
same,binding signal,HOXA4 [5],"9.5 upbm affinity estimate (log intensity, higher = more binding, comparable within an allelic series)"
same,binding signal,ALX3 [20],"7.91 upbm affinity estimate (log intensity, higher = more binding, comparable within an allelic series)"
same,binding signal,ALX3 [21],"7.61 upbm affinity estimate (log intensity, higher = more binding, comparable within an allelic series)"
same,binding signal,ALX3 [22],"7.58 upbm affinity estimate (log intensity, higher = more binding, comparable within an allelic series)"
same,binding signal,HOXA2 [12],"10.4 upbm affinity estimate (log intensity, higher = more binding, comparable within an allelic series)"
same,binding signal,HOXA4 [9],"9.46 upbm affinity estimate (log intensity, higher = more binding, comparable within an allelic series)"
same,binding signal,ALX3 [23],"7.67 upbm affinity estimate (log intensity, higher = more binding, comparable within an allelic series)"
same,binding signal,HOXA2 [13],"7.3 upbm affinity estimate (log intensity, higher = more binding, comparable within an allelic series)"
GGCCCGGA,binding signal,HOXA4 [1],"9.72 upbm affinity estimate (log intensity, higher = more binding, comparable within an allelic series)"
same,binding signal,HOXA4 [2],"9.68 upbm affinity estimate (log intensity, higher = more binding, comparable within an allelic series)"
same,binding signal,MSX2 [3],"9.48 upbm affinity estimate (log intensity, higher = more binding, comparable within an allelic series)"
same,binding signal,ALX3 [19],"7.72 upbm affinity estimate (log intensity, higher = more binding, comparable within an allelic series)"
same,binding signal,HOXA4 [5],"9.79 upbm affinity estimate (log intensity, higher = more binding, comparable within an allelic series)"
same,binding signal,MSX2 [6],"9.31 upbm affinity estimate (log intensity, higher = more binding, comparable within an allelic series)"
same,binding signal,ALX3 [20],"7.7 upbm affinity estimate (log intensity, higher = more binding, comparable within an allelic series)"
same,binding signal,ALX3 [21],"7.72 upbm affinity estimate (log intensity, higher = more binding, comparable within an allelic series)"
same,binding signal,ALX3 [22],"7.71 upbm affinity estimate (log intensity, higher = more binding, comparable within an allelic series)"
same,binding signal,MSX2 [8],"9.46 upbm affinity estimate (log intensity, higher = more binding, comparable within an allelic series)"
same,binding signal,HOXA4 [9],"9.78 upbm affinity estimate (log intensity, higher = more binding, comparable within an allelic series)"
same,binding signal,ALX3 [23],"7.75 upbm affinity estimate (log intensity, higher = more binding, comparable within an allelic series)"
CCCCCGGC,binding signal,HOXA4 [1],"9.54 upbm affinity estimate (log intensity, higher = more binding, comparable within an allelic series)"
same,binding signal,HOXA4 [2],"9.54 upbm affinity estimate (log intensity, higher = more binding, comparable within an allelic series)"
same,binding signal,ALX3 [19],"7.57 upbm affinity estimate (log intensity, higher = more binding, comparable within an allelic series)"
same,binding signal,HOXA4 [5],"9.88 upbm affinity estimate (log intensity, higher = more binding, comparable within an allelic series)"
same,binding signal,ALX3 [20],"7.92 upbm affinity estimate (log intensity, higher = more binding, comparable within an allelic series)"
same,binding signal,ALX3 [21],"7.56 upbm affinity estimate (log intensity, higher = more binding, comparable within an allelic series)"
same,binding signal,ALX3 [22],"7.46 upbm affinity estimate (log intensity, higher = more binding, comparable within an allelic series)"
same,binding signal,HOXA4 [9],"9.51 upbm affinity estimate (log intensity, higher = more binding, comparable within an allelic series)"
same,binding signal,ALX3 [23],"7.52 upbm affinity estimate (log intensity, higher = more binding, comparable within an allelic series)"
GCTGCTCC,binding signal,HOXA4 [1],"9.76 upbm affinity estimate (log intensity, higher = more binding, comparable within an allelic series)"
same,binding signal,HOXA4 [2],"9.74 upbm affinity estimate (log intensity, higher = more binding, comparable within an allelic series)"
same,binding signal,MSX2 [3],"9.39 upbm affinity estimate (log intensity, higher = more binding, comparable within an allelic series)"
same,binding signal,HOXA4 [5],"9.73 upbm affinity estimate (log intensity, higher = more binding, comparable within an allelic series)"
same,binding signal,MSX2 [6],"9.4 upbm affinity estimate (log intensity, higher = more binding, comparable within an allelic series)"
same,binding signal,MSX2 [8],"9.41 upbm affinity estimate (log intensity, higher = more binding, comparable within an allelic series)"
same,binding signal,HOXA4 [9],"9.78 upbm affinity estimate (log intensity, higher = more binding, comparable within an allelic series)"
CCAGCGGG,binding signal,HOXA4 [1],"9.83 upbm affinity estimate (log intensity, higher = more binding, comparable within an allelic series)"
same,binding signal,HOXA4 [2],"9.65 upbm affinity estimate (log intensity, higher = more binding, comparable within an allelic series)"
same,binding signal,HOXA4 [5],"9.72 upbm affinity estimate (log intensity, higher = more binding, comparable within an allelic series)"
same,binding signal,HOXA4 [9],"9.76 upbm affinity estimate (log intensity, higher = more binding, comparable within an allelic series)"
CCCGTGTC,binding signal,HOXA4 [1],"9.85 upbm affinity estimate (log intensity, higher = more binding, comparable within an allelic series)"
same,binding signal,HOXA4 [2],"9.73 upbm affinity estimate (log intensity, higher = more binding, comparable within an allelic series)"
same,binding signal,NKX2-6 [4],"9.5 upbm affinity estimate (log intensity, higher = more binding, comparable within an allelic series)"
same,binding signal,HOXA4 [5],"9.62 upbm affinity estimate (log intensity, higher = more binding, comparable within an allelic series)"
same,binding signal,NKX2-6 [7],"9.22 upbm affinity estimate (log intensity, higher = more binding, comparable within an allelic series)"
same,binding signal,HOXA4 [9],"9.79 upbm affinity estimate (log intensity, higher = more binding, comparable within an allelic series)"
